# From PubChem BioAssay
# Active and inactive are the calls of the source. How the calls were made is not given here.
# Target: Pantothenate synthetase (Mycobacterium tuberculosis (strain ATCC 25618 / H37Rv)) (UniProt P9WIL5)
# Assay: Recombinant Mtb pantothenate synthetase (PanC) inhibitors, coupled enzyme, confirmatory (AID 375);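 further: 0% = full reaction with vehicle and 100% = no enzyme background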
# Details: coupled enzyme assay; at 10 µM, active compounds read high
# Pantothenate synthetase (Mycobacterium tuberculosis (strain ATCC 25618 / H37Rv)), sequence (P9WIL5 whole entry, looked up): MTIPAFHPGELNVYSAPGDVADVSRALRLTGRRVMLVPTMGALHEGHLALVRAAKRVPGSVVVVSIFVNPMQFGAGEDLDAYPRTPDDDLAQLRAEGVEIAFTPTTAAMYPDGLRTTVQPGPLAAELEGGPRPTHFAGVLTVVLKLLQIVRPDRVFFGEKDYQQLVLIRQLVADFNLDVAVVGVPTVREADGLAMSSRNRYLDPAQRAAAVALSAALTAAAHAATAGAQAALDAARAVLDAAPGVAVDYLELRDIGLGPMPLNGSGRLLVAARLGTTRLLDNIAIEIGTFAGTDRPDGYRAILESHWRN
row,Compound,inhibition
1,Cc1ccc(-n2c3c(cc(C(=O)NC4CCSC4=O)c2=O)C(=O)CC(C)(C)C3)cc1 (stereo not given),0% (inactive)
2,COc1ccc(/C(O)=C2/C(=O)C(=O)N(Cc3cccnc3)C2c2ccncc2)cc1F (stereo not given),4% (inactive)
3,O=C(CSc1nnc(-c2ccc(Br)o2)n1Cc1ccccc1)c1ccccc1F,2% (inactive)
4,Cc1ccc(-c2nnn(CC(=O)N(CC3CCCO3)C(C(=O)NC(C)(C)C)c3ccc(F)cc3)n2)o1 (stereo not given),6% (inactive)
5,O=C(Cn1nc(-c2ccc3c(c2)OCCO3)ccc1=O)Nc1ccc(N2CCOCC2)cc1,0% (inactive)
6,Cc1nc(CNS(=O)(=O)c2ccc3c(c2)OCCO3)cs1,0% (inactive)
7,O=C1CCCC2=C1C(c1ccsc1)CC(=O)N2c1ccccc1 (stereo not given),0% (inactive)
8,O=C(Cc1ccc(Br)cc1)N1CCCCCC1,1% (inactive)
9,CCOC(=O)c1cc2c(=O)n3ccccc3nc2n(CCCOC)c1=NC(=O)C(C)(C)C,4% (inactive)
10,CC1CN(c2c3c(nc4ncnn24)CCCC3)CC(C)O1 (stereo not given),2% (inactive)
11,NCc1cccc(-n2cccn2)c1,0% (inactive)
12,CC(=O)[C@@]1(O)CC[C@H]2[C@@H]3CCC4=CC(=O)CC[C@]4(C)[C@H]3[C@@H](O)C[C@@]21C,0% (inactive)
13,CCN(CC)c1nc(N(CC)CC)[nH]c(=O)n1,0% (inactive)
14,Cc1nc2ccc(S(=O)(=O)NC(C(=O)Nc3nccs3)C(C)C)cc2s1 (stereo not given),0% (inactive)
15,CCN1CCN(C(=O)C2CCN(C(=O)c3cc4sccc4n3CC)CC2)CC1,14% (inactive)
16,CC(C)N=c1cc2n(-c3ccc(Cl)cc3)c3ccccc3nc-2cc1Nc1ccc(Cl)cc1,0% (inactive)
17,O=C1CCCc2c1cc(C(=O)NCCCN1CCOCC1)c(=O)n2-c1ccc(Cl)cc1,0% (inactive)
18,Cc1ccc(C)c(-n2nnnc2SCC(=O)NCCC2=CCCCC2)c1,3% (inactive)
19,CCCOC(=O)c1[nH]c2c(c1C)C(=O)CC(c1cc(OC)c(OC)c(OC)c1)C2 (stereo not given),0% (inactive)
20,N=c1c(C(=O)NCc2ccc3c(c2)OCO3)cc2c(=O)n3ccccc3nc2n1Cc1cccnc1,2% (inactive)

row,Compound,inhibition
1,Cc1cccc(C)c1-n1nnnc1SCSc1nnnn1-c1c(C)cccc1C,1% (inactive)
2,COC(=O)c1[nH]c(C)c(/C(O)=C2\C(=O)C(=O)N(CCN3CCOCC3)C2c2cccs2)c1C (stereo not given),4% (inactive)
3,C=C(C)c1cccc(C(C)(C)NC(=O)NCC2CCCO2)c1 (stereo not given),2% (inactive)
4,CCOC(=O)N1CCN(c2c(N3CCN(c4ccccc4OC)CC3)c(=O)c2=O)CC1,0% (inactive)
5,O=C(c1ccc2c(c1)[nH]c(=S)n1c3ccccc3nc21)N1CCN(c2ncccn2)CC1,8% (inactive)
6,COc1ccccc1C(=O)NCCNC(=O)c1ccco1,0% (inactive)
7,CC1=NC(Nc2nc(C)c3ccccc3n2)=NC(C)(C)C1,0% (inactive)
8,COc1ccccc1OCCSc1nc2ccccc2c(=O)[nH]1,0% (inactive)
9,Cn1c(=O)c2c(nc(CN3CCN(c4ccccc4F)CC3)n2CCN2CCOCC2)n(C)c1=O,0% (inactive)
10,CC(C)N(C(=O)CSc1nnc(NC(=O)C2CCC2)s1)C(C)C,0% (inactive)
11,Cc1ccccc1C1CC(c2ccccc2)Nc2ncnn21 (stereo not given),12% (inactive)
12,O=C(NCc1ccccn1)C(C(=O)c1ccc(F)cc1)n1ccccc1=O (stereo not given),5% (inactive)
13,CCOC(=O)C1CCCN(C(=O)CNS(=O)(=O)c2ccc(Br)s2)C1 (stereo not given),8% (inactive)
14,CCOC(=O)c1sc(NC(=O)CSc2nnc3c4ccccc4n(CC)c3n2)nc1C,3% (inactive)
15,O=C(CCn1c(=O)oc2ccccc21)NCc1ccco1,1% (inactive)
16,Cn1c(C(=O)NCCN2CCN(c3ccccc3F)CC2)cc2c(=O)n(C)c3ccccc3c21,7% (inactive)
17,O=S(=O)(Nc1ncccn1)c1ccc(Nc2ncnc3ccccc23)cc1,6% (inactive)
18,CCCCN(CC)CCCNC(=O)c1cc2c(=O)n(C)c3ccccc3c2n1C,0% (inactive)
19,COc1ccccc1N(C)S(=O)(=O)c1ccc(C(=O)NC2=NCCS2)cc1,7% (inactive)
20,CCc1ccccc1OCCCCN1CCCC1,0% (inactive)
